Results as given in the supplement of paper PMC11634586.

What follows are molecules tested on NCI-H1688 (assay: inhibition of cell viability relative to untreated control (fraction); higher = stronger growth inhibition, active = 0.5 or more). Conditions: 30 µM; 24 h.
Outline: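 Compounds from a natural compound library (TargetMol) were tested at 30 µM on NCI-H1688 small cell lung cancer cells for 24 h at 37°C under 5% CO2. Cell Counting Kit-8 absorbance at 450 nm, read in triplicate, gave the viability. The values express inhibition of cell viability as a fraction relative to untreated cells.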

SMILES | inhibition of cell viability
C=CCSC[C@H](N)C(=O)O [S-allyl-L-cysteine] | -0.0574 (inactive)
C[C@H](CCC(=O)NCC(=O)O)[C@H]1CC[C@H]2[C@@H]3[C@H](O)C[C@@H]4C[C@H](O)CC[C@]4(C)[C@H]3C[C@H](O)[C@]12C [Glycocholic acid] | -0.11 (inactive)
COC(=O)Nc1nc2cc(C(=O)c3cccs3)ccc2[nH]1 [Nocodazole] | 0.75 (active)
Cc1c(S(=O)(=O)O)oc2c1C(=O)C(=O)c1c-2ccc2c1CCCC2(C)C [Tanshinone IIA-sulfonic sodium] | -0.0961 (inactive)
C[C@H]1[C@H](C)CC[C@]2(C(=O)O[C@@H]3O[C@H](CO[C@@H]4O[C@H](CO)[C@@H](O[C@@H]5O[C@H](C)[C@H](O)[C@@H](O)[C@H]5O)[C@H](O)[C@H]4O)[C@@H](O)[C@H](O)[C@H]3O)CC[C@]3(C)C(=CC[C@@H]4[C@@]5(C)C[C@@H](O)[C@H](O)[C@@](C)(CO)[C@@H]5CC[C@]43C)[C@H]12 [Asiaticoside] | 0.145 (inactive)
O=C(O)/C=C/c1ccc(O)cc1 [p-Coumaric acid] | 0.0191 (inactive)
C[C@H](CCC(=O)NCCS(=O)(=O)O)[C@H]1CC[C@H]2[C@@H]3[C@@H](O)C[C@@H]4C[C@H](O)CC[C@]4(C)[C@H]3CC[C@]12C [Tauroursodeoxycholic Acid] | 0.00688 (inactive)
CC1(C)CC[C@]2(C(=O)O)CC[C@]3(C)C(=CC[C@@H]4[C@@]5(C)CC[C@H](O)[C@@](C)(CO)[C@@H]5CC[C@]43C)[C@@H]2C1 [Hederagenin] | 0.274 (inactive)
COC1=CC(=O)C[C@@H](C)[C@]12Oc1c(Cl)c(OC)cc(OC)c1C2=O [Griseofulvin] | 0.615 (active)
O=Cc1ccc(O)c(O)c1 [Protocatechualdehyde] | 0.314 (inactive)
COc1c2occc2cc2ccc(=O)oc12 [8-Methoxypsoralen] | 0.302 (inactive)
Cn1c(=O)c2[nH]cnc2n(C)c1=O [Aminophylline] | 0.644 (active)
O=C(CCc1ccc(O)cc1)c1c(O)cc(O)cc1O[C@@H]1O[C@H](CO)[C@@H](O)[C@H](O)[C@H]1O [Phlorizin] | -0.0544 (inactive)
C/C=C(/C)C(=O)O[C@H]1[C@H](OC(C)=O)[C@@]2(CO)C(CC1(C)C)C1=CCC3[C@@]4(C)CCC(O[C@@H]5O[C@H](C(=O)O)[C@@H](O[C@@H]6O[C@H](CO)[C@@H](O)[C@H](O)[C@H]6O)[C@H](O)[C@H]5O[C@@H]5O[C@H](CO)[C@@H](O)[C@H](O)[C@H]5O)[C@](C)(CO)C4CC[C@@]3(C)[C@]1(C)C[C@H]2O.C/C=C(\C)C(=O)O[C@H]1[C@H](OC(C)=O)[C@@]2(CO)C(CC1(C)C)C1=CCC3[C@@]4(C)CCC(O[C@@H]5O[C@H](C(=O)O)[C@@H](O[C@@H]6O[C@H](CO)[C@@H](O)[C@H](O)[C@H]6O)[C@H](O)[C@H]5O[C@@H]5O[C@H](CO)[C@@H](O)[C@H](O)[C@H]5O)[C@](C)(CO)C4CC[C@@]3(C)[C@]1(C)C[C@H]2O (stereo partly specified) [Escin] | 0.982 (active)
O=c1c(O[C@@H]2O[C@H](CO)[C@H](O)[C@H](O)[C@H]2O)c(-c2ccc(O)c(O)c2)oc2cc(O)cc(O)c12 [Hyperoside] | -0.0387 (inactive)
O=C(OC[C@H]1O[C@@H](OC(=O)c2cc(O)c(O)c(OC(=O)c3cc(O)c(O)c(O)c3)c2)[C@H](OC(=O)c2cc(O)c(O)c(OC(=O)c3cc(O)c(O)c(O)c3)c2)[C@@H](OC(=O)c2cc(O)c(O)c(OC(=O)c3cc(O)c(O)c(O)c3)c2)[C@@H]1OC(=O)c1cc(O)c(O)c(OC(=O)c2cc(O)c(O)c(O)c2)c1)c1cc(O)c(O)c(OC(=O)c2cc(O)c(O)c(O)c2)c1 [Glycerite] | 0.821 (active)
O=C(/C=C/c1ccc(O)c(O)c1)O[C@H](Cc1ccc(O)c(O)c1)C(=O)O [Rosmarinic acid] | 0.0726 (inactive)
C[N+](C)(C)CC(O)CC(=O)[O-] (racemic) [DL-Carnitine] | 0.00503 (inactive)
O=C(O)CCCCC1CCSS1 (stereo unspecified) [Alphalipoic acid] | 0.0038 (inactive)
O=c1ccc2cc3ccoc3cc2o1 [Psoralen] | -0.0315 (inactive)
COc1ccc2ccc(=O)oc2c1CC=C(C)C [Osthole] | 0.166 (inactive)
